Bioassay records as filed in PubChem.
DT40 TDP1 no CPT: qHTS for Inhibitors of human tyrosyl-DNA phosphodiesterase 1 (TDP1): qHTS in cells in absence of CPT | DT40 Tdp1-/- hTDP1 cells, no CPT, ATP luminescence, 48 h | Potency, µM (top dose mostly 46.2 µM), without a hit: top-dose activity change, negative = growth inhibition, most hits filed as inhibitors | actives 15% (n = 420,000); further: potency means the concentration at half of the fitted maximal effect; nearly all actives have a fitted effect of over 55% in size
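Seeded 400 DT40-hTDP1 cells/well (vehicle DMSO, no 20 nM CPT); pinned compounds; ≥48 hr at 37 °C; CellTiter-Glo luminescence as viability measure.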
HT1080-NT tox: kills 2HG-producing HT-1080-NT fibrosarcoma cells; Potency, µM (top dose mostly 46.1 µM), inactives show top-dose activity, negative = less viability, hits mostly cytotoxic; actives 1.6% (n = 360,000); AID 686970; HT-1080-NT fibrosarcoma viability, CellTiter-Glo ATP luminescence, 48 h;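 further: NT is the 2HG producing partner of a matched IDH1 knockdown line; potency means the concentration at half of the fitted maximal effect; 0% = DMSO-treated cells and -100% = media-only wells without cells; nearly all actives have a fitted effect of over 55% in size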
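A 48-hour cytotoxicity screen used HT-1080-NT cells plated 2 hours before compound delivery. ATP-based CellTiter-Glo luminescence measured viability, normalized to DMSO and no-cell controls.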
IL-1B inflam inh: inhibitors of inflammasome signaling (IL-1 beta secretion). THP-1 LPS/ATP IL-1B secretion, AlphaLISA, 16 h; hits give low values. activity change, % at 57.5 µM. actives 4.7% (n = 360,000); in the data active means activity change below about -50%; inconclusive means mostly about -30% to -49%
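THP-1 cells pretreated 1 hr with compounds (up to 57.5 uM final), then stimulated with LPS (250 ng/mL final) plus ATP (1.25 mM final); secreted IL-1B measured by AlphaLISA after 16 hr, decreased signal indicating inhibition.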
HT1080 IDH1KD tx: kills HT-1080 cells with IDH1 knockdown; HT-1080 IDH1 knockdown viability, ATP luminescence, 48 h; Potency, µM (highest dose often 46.1 µM), for inactives: at the highest dose activity, negative = toxicity, most hits filed as cytotoxic; actives 2% (n = 360,000);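 further: potency means the concentration at half of the fitted maximal effect; 0% = DMSO wells and -100% = cell-free medium wells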
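After a 2 h attachment period, IDH1KD HT-1080 cells took pin-transferred compound for 48 h at 37 °C; ATP-based luminescence after 10 min room-temperature reagent incubation reported viability.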
TDP1 cell CPT: DT40-hTDP1 cell growth loss with CPT | Potency, µM (doses to about 46.2 µM), for the others: at the highest dose activity change, negative = growth inhibition, hits mostly inhibitors | chicken DT40 Tdp1-/-;hTDP1 cells + 20 nM CPT, ATP luminescence, 48 h | actives 12% (n = 420,000); further: potency means the concentration at half of the fitted maximal effect; nearly all actives have a fitted effect of over 55% in size
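Chicken DT40 Tdp1-/- cells complemented with human TDP1, 400 cells/well, exposed to compounds plus 20 nM camptothecin for at least 48 h at 37 C; viability read as ATP content by CellTiter-Glo luminescence.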
* hit, by the source's call; ? = inconclusive; / = no result shown; ! = a repeat was not active; [ ] = another dose, or the depositor's remark. In the library only some 19% were active in any assay of this set; here they are far more common. Unless noted, the call rests on the fitted dose curve; in most records, active means well fitted curve in the direction sought with a large enough effect; inconclusive means small, poorly fitted or top-dose-only effect, or another doubt; inactive means no such curve, though single readings can be large; an effect the other way counts as inactive or inconclusive. Unless noted, on the % scale 0 is the no-effect control and ±100 the full control effect.

SMILES	DT40 TDP1 no CPT	HT1080-NT tox	IL-1B inflam inh	HT1080 IDH1KD tx	TDP1 cell CPT
Nc1ccccc1C(=O)OCCOc1ccccc1	-26%	-4%	-1	5%[9.24 µM]	13%
C#CCOCCOCCOCCNc1nc(N2CCN(C(=O)CCCCCCCCCCNC(=O)[C@H]([C@@H](C)CC)n3cc(CCCCN=C(N)N)nn3)CC2)nc(N2CCN(C(=O)CCCCCCCCCCNC(=O)[C@H](CO)n3cc(CCCCCN)nn3)CC2)n1	21µM*	?	-73*	?	15µM*
O=c1[nH]c2ccccc2n1C1CCN(C(CCc2ccccc2)c2nnnn2C2CCCC2)CC1 (configuration not stated)	16µM*	?	-55*	?	18µM*
Fc1ccc(CN2CCN(c3ccc(Cl)cc3)CC2)cc1	?	-10%	13	-12%	-28%
C/C(=N\NC(=O)c1ccncc1)c1c(O)[nH]c(=O)[nH]c1=O	3%	14%	21	23%	-1%
CC1C(OC(=O)CCC(=O)NC(C)(C)CO)O[C@H]2OC3(C)CC[C@H]4[C@H](C)CCC1C24OO3 (some centres not stated)	0.037µM*	?	-68*	10µM*	0.82µM*
C[C@H]1[C@H](OC(=O)CCC(=O)NCc2ccc(C(=O)O)cc2)O[C@@H]2O[C@@]3(C)CC[C@H]4[C@H](C)CC[C@@H]1C24OO3	0.026µM*	?	-8	8.2µM*	0.26µM*
O=C1c2cc([N+](=O)[O-])ccc2-c2ncccc21	?	-8%	5	-2%	?
c1cnc(OCCN2CC2)cn1	13µM*	-3%	-2	-6%	8.2µM*
COC(=O)c1ccc(COC(=O)c2nn(C)c(=O)c3ccccc23)cc1	?	5%	19	4%	?
CCCCN1C(=O)/C(=C\c2ccco2)C(=O)N(CCc2ccccc2)C1=O	-20%	2%	-23	7%	?
COC1C(O)C(C)O[C@@H](OC2CC[C@@]3(C)C4CC[C@]5(C)C(C6=CC(=O)OC6)CC[C@@]5(O)C4CC[C@@H]3C2)C1O (some centres not stated)	0.65µM*	/	/	/	1µM*
c1ccc(SSc2ccccc2)cc1	12µM*	5%	-101*	-18%	12µM*
O=P(NC1CCCCC1)(Oc1ccccc1)Oc1ccccc1	?	-23%	-18	-5%	-12%
CC(C)OP(=O)(OC(C)C)C(Nc1ccccc1)c1ccccc1C(F)(F)F (configuration not stated)	?	-6%	-12	-8%	?
COC(=O)C1=C(c2ccc(F)cc2F)C[C@@H]2CC[C@H]1N2C(=O)N1CCC(O)(c2ccc(Cl)cc2)CC1	18µM*	-19%	-78*	-1%	21µM*
CC/C(=N\Nc1ccccc1)c1c(O)n(-c2ccc(OC)cc2)c(=O)[nH]c1=O	4%	?	38	?	10%
O=C1NC(=O)N(Cc2ccccc2)C(=O)/C1=C\c1ccco1	13µM*	-25%	-6	-14%	21µM*
C[C@H](NC(=O)[C@@H](N)Cc1ccc(O)cc1)C(=O)N[C@@H](Cc1ccccc1)C(=O)N[C@@H](Cc1ccccc1)C(N)=O	-6%[4.12 µM]	/	/	/	-2%[4.12 µM]
CP(=O)(O)C1=CCNCC1	-1%	/	/	/	-7%
CC12CCC(=O)C=C1CC(O)C1C2CCC2(C)C1CCC2(C)O (configuration not stated)	3%	5%	-11	10%	-10%
CC1=CC(=O)NP(=O)(Oc2ccc3ccccc3c2)N1 (configuration not stated)	10µM*	3%	24	-1%	9.2µM*
COc1ccc(-n2c(O)c(C(C)=NCc3ccco3)c(=O)[nH]c2=O)cc1	-6%	7%	5	13%	1%
CCC(c1nnnn1C1CCCCC1)N1CCC2(CC1)C(=O)NCN2c1ccccc1 (configuration not stated)	?	6%	0	2%	?
COc1ccc(Cl)cc1NC(=O)C1CCN(c2nnc(C)c3c(C)n(-c4ccccc4)nc23)CC1	15µM*	/	/	/	18µM*
SMILES	DT40 TDP1 no CPT	HT1080-NT tox	IL-1B inflam inh	HT1080 IDH1KD tx	TDP1 cell CPT
Cc1[nH]n(-c2ccccc2)c(=O)c1C(C[N+](=O)[O-])c1ccccc1Cl (configuration not stated)	29µM*	-9%	14	-6%	21µM*
C/C=C(\C)C(=O)OC1CC(OC(C)=O)[C@@]2(C(=O)OC)COC3C2[C@@]12CO[C@](O)(C(=O)OC)C2[C@](C)(C12OC1(C)C1CC2OC2OC=C[C@]21O)C3O (some centres not stated)	-6%	/	/	/	9%
COc1ccc(-n2nnnc2C(C2CC2)N2CCC3(CC2)C(=O)NCN3c2ccccc2)cc1 (configuration not stated)	?	10%	-18	1%	?
Cc1oc(-c2cccc(Cl)c2)nc1CN1CCC(C(=O)NC(C)c2ccccc2)CC1 (configuration not stated)	4.6µM*	/	/	/	4.1µM*
COc1cccc(C(C)(O)c2nc(-c3cccc(F)c3)cs2)c1 (configuration not stated)	?	?	-15	-23%	?
NC(=O)c1cccc(-c2cccc(OC(=O)NC3CCCCC3)c2)c1	?	?	14	19%	-21%
COC(=O)C1=C(c2ccc3ccccc3c2)C[C@@H]2CC[C@H]1N2C	-29%	3%	-20	0%	?
COc1cc(OC)cc(C(=O)Nc2ccc(Cl)cc2C(=O)c2ccccc2Cl)c1	-25%	/	/	/	-16%
CCN(CC)C(=O)c1cccc(-c2csc(C(C)(O)c3ccccc3)n2)c1 (configuration not stated)	?	?	4	-2%	?
CCN(C(=O)COC(=O)C(O)(c1ccccc1)c1ccccc1)c1c(N)n(Cc2ccccc2)c(=O)[nH]c1=O	-26%	6%	53	-2%	3%
CCC(c1nnnn1-c1ccc2c(c1)OCCO2)N1CCC(n2c(=O)[nH]c3ccccc32)CC1 (configuration not stated)	9.2µM*	?	-20	?	10µM*
CCN(CC)CC(O)c1ccc(C2CCCC2)cc1 (configuration not stated)	?	-12%	-6	-14%	?
COc1ccccc1C(=O)Nc1ccc2nc(SCC(=O)N(C)c3ccccc3)sc2c1	12µM*	/	/	/	18µM*
CN(N=Cc1ccc([N+](=O)[O-])cc1)c1ccccn1	?	14%	-58*	12%	?
CCOc1ccccc1CNCCc1ccc2c(c1)OCO2	?	-11%	-60*	-13%	?
O=C(CN1CCOCC1)c1ccc2ccccc2c1	-11%	/	/	/	-1%
CNC(=O)Oc1cccc(-c2cn3cc(OC(=O)NC)ccc3n2)c1	21µM*	-12%	14	-9%	?
O=C1N(CN2CCOCC2)c2ccccc2C1(O)c1c[nH]c2ccccc12 (configuration not stated)	-10%	-7%	8	-11%	?
COc1ccc2c(c1)c(CCN)c(C)n2Cc1ccccc1	21µM*	?	-52*	?	?
COc1ccccc1C1Nc2ccccc2-n2c(-c3ccccc3)c3c(=O)n(C)c(=O)n(C)c3c21 (configuration not stated)	6.5µM*	/	/	/	-102%
CCC(=NCc1cccnc1)c1c(O)n(-c2ccc(C)cc2)c(=O)[nH]c1=O	-3%	8%	2	8%	?
C=CC[C@@H](CC(=O)N[C@@H](CO)Cc1ccccc1)C(=O)NCCOC(=O)[C@@H](CC=C)Cc1ccc(F)cc1	-3%	-2%	4	5%	8%
COC(=O)C1=C(c2ccc(-c3ccccc3)c(F)c2)C[C@@H]2CC[C@H]1N2C(=O)NC(C)C	18µM*	-17%	-14	-11%	13µM*
ClC1=C(Cl)C2(Cl)C(CBr)CC1(Cl)C2(Cl)Cl (configuration not stated)	-3%	/	/	/	6%
O=C(c1ccc2c3c(cccc13)CC2)C1CCCN(CC2CC2)C1 (configuration not stated)	23µM*	?	-117*	16µM*	18µM*
